Compound activity: PubChem BioAssay, National Center for Advancing Translational Sciences (NCATS)
Lassa entry: Lassa virus entry inhibition. Potency, µM (titrated, usually from 49.2 µM), without a hit: at the top dose activity change, negative = inhibition, actives largely listed as inhibitors. AID 720533. Lassa virus pseudotyped entry inhibition, cell-based qHTS. 4.1% of 18,000 active
MARV entry inh: blocks Marburg virus binding or cell entry | 6.5% of 18,000 active | Potency, µM (highest dose often 49.2 µM), inactives show at the highest dose activity change, negative = inhibition, actives largely listed as inhibitors | Marburg virus pseudotype entry/binding inhibition, cell-based
Starred values were filed as active, the others as inactive; ! = not confirmed by another sample; [ ] = remark or other dose. Only some compounds are listed: those with a hit (about 7.1% of all), similar ones and a draw of the others. Calls come from the whole dose curve; tested in HEK293 cells. % is set by controls: 0 for no effect and ±100 for the full control effect; potency is the fitted concentration of half-maximal effect.

What do the screens show for `CC(=O)Oc1ccccc1C(=O)O`?
Lassa entry: -3.4%; MARV entry inh: 11.6%

Results for O=C(Nc1ccc(C(=O)Nc2ccc(C(=O)Nc3ccc(S(=O)(=O)O)c4cc(S(=O)(=O)O)cc(S(=O)(=O)O)c34)cc2)cc1)Nc1ccc(C(=O)Nc2ccc(C(=O)Nc3ccc(S(=O)(=O)O)c4cc(S(=O)(=O)O)cc(S(=O)(=O)O)c34)cc2)cc1 ?
Lassa entry: 5.4%; MARV entry inh: 3.98µM*

How did COCCN1C(=O)NC(c2cccc(C(F)(F)F)c2)C(C(C)=O)=C1C (stereo not given) do in these assays?
Lassa entry: -23.9%[8.59 µM]; MARV entry inh: 11.2%[8.59 µM]

How did CC1C(=O)C(Cc2cn(CCC3OCCO3)nn2)CCS(=O)(=O)N1Cc1ccc(-c2ccc(Cl)nc2)cc1 (stereo not given) do in these assays?
Lassa entry: 14.1%; MARV entry inh: 95.7%

What do the screens show for `COC1=C[C@H](C(=O)N[C@H]2CCCC[C@H]2NC(C)=O)[C@@]2(C)Cc3ccccc3[C@@H]2CC1=O`?
Lassa entry: 24.3%[8.59 µM]; MARV entry inh: -12.3%[8.59 µM]

Results for CCN(CC)CCOC(=O)C(Cc1cccc2ccccc12)CC1CCCO1 (stereo not given) ?
Lassa entry: inconclusive; MARV entry inh: 10µM*

Results for Cc1ccc(-c2cc(=O)c3cc(C)ccc3[nH]2)cc1 ?
Lassa entry: inconclusive; MARV entry inh: 25.1µM*

Results for COc1ccc(CN2CCNCC2)c(OC)c1OC ?
Lassa entry: -0.3%[17.8 µM]; MARV entry inh: 8.9%[17.8 µM]

What do the screens show for `CCCN(CCC)C1CCc2cccc(O)c2C1` (stereo not given)?
Lassa entry: 31.6µM*; MARV entry inh: 22.4µM*

How did CC(C)(C)OC(=O)N1CCC[C@@H]1C(O)(c1ccccc1)c1ccccc1 do in these assays?
Lassa entry: 0.3%[8.59 µM]; MARV entry inh: -13.0%[8.59 µM]

What do the screens show for `CCN1C(=NCCc2c[nH]c3ccccc23)NC(c2ccccc2)C(C(=O)OC)=C1C` (stereo not given)?
Lassa entry: 8.5%[8.59 µM]; MARV entry inh: inconclusive

What do the screens show for `CCN1C(=NCCc2ccc(Br)cc2)NC(c2ccccc2)C(C(=O)OC)=C1C` (stereo not given)?
Lassa entry: 2.0%[8.59 µM]; MARV entry inh: inconclusive

How did Cc1ccc(O)c([C@H](CCN(C(C)C)C(C)C)c2ccccc2)c1 do in these assays?
Lassa entry: inconclusive; MARV entry inh: 10µM*

What do the screens show for `CCOC(=O)[C@@]12[C@@H]3[C@@H](CCN3C(=O)N[C@H]1c1ccccc1)C2(C)C`?
MARV entry inh: 1.8%[8.59 µM]

How did C=C(CCN1C=C(C(=O)OCC)C(c2ccccc2)NC1=O)c1ccc(Cl)cc1 (stereo not given) do in these assays?
Lassa entry: -3.9%[8.59 µM]; MARV entry inh: 14.3%[8.59 µM]

How did O=C(CCl)c1ccc(Cl)cc1Cl do in these assays?
Lassa entry: 12.6µM*; MARV entry inh: 8.91µM*

What do the screens show for `COc1ccc2c3c(c(=O)oc2c1)[C@H]1O[C@](CCCCN2C(=O)c4ccccc4C2=O)(Cc2cc(OC)c(OC)cc21)O3`?
Lassa entry: 9.0%[8.59 µM]; MARV entry inh: inconclusive

Results for COc1ccc([C@]23Cc4cc(OC)c(OC)cc4[C@H](O2)c2c(cc(C)n(Cc4ccccc4)c2=O)O3)cc1 ?
Lassa entry: 40.3%[8.59 µM]; MARV entry inh: 39.6%[8.59 µM]

Results for C#CCNc1ccc2c(c1)OC[C@H](C)NS2(=O)=O ?
MARV entry inh: 8.0%

Results for Nc1nc(=S)c2ncn([C@H]3O[C@@H](CO)[C@@H](O)[C@@H]3O)c2[nH]1 ?
Lassa entry: inconclusive; MARV entry inh: 2µM*

Results for CCCC1O[C@@H]2C[C@H]3[C@@H]4CCC5=CC(=O)C=C[C@]5(C)[C@H]4[C@@H](O)C[C@]3(C)[C@]2(C(=O)CO)O1 (stereo not given in full) ?
Lassa entry: 3.3%[17.8 µM]; MARV entry inh: -28.2%

What do the screens show for `COc1ccc(-c2cc3ccccc3c(=O)o2)cc1`?
Lassa entry: 38.4%; MARV entry inh: 44.0%

What do the screens show for `CN(C)CCCN1c2ccccc2Sc2ccc(C(F)(F)F)cc21`?
Lassa entry: inconclusive; MARV entry inh: 11.2µM*

Results for O=S1(=O)N[C@@H](Cc2ccccc2)COc2c(Cl)cccc21 ?
Lassa entry: 7.7%; MARV entry inh: 3.8%

What do the screens show for `CCN(CC)Cc1cc(Nc2ccnc3cc(Cl)ccc23)ccc1O`?
Lassa entry: inconclusive; MARV entry inh: 5.01µM*

Results for Cc1ccc(CN2[C@@H](C)[C@@H](c3ccccc3)Oc3c(Cl)cccc3S2(=O)=O)cc1 ?
Lassa entry: 1.8%; MARV entry inh: inconclusive

Results for C#CCN1C(=O)[C@]2(O[C@H](COc3ccccc3)CC3=C2CCC3)c2ccccc21 ?
MARV entry inh: -41.4%[8.59 µM]

What do the screens show for `O=C(O)c1cc(C(=O)O)c(C(=O)N(Cc2cccc(Oc3ccccc3)c2)[C@H]2CCCc3ccccc32)cc1C(=O)O`?
Lassa entry: -6.1%; MARV entry inh: 7.3%

What do the screens show for `COc1ccc(CC2NCCc3cc(OC)c(OC)cc32)cc1OC` (stereo not given)?
Lassa entry: 2.3%; MARV entry inh: -18.5%

What do the screens show for `CCCC[C@]12Cc3ccccc3[C@H](O1)c1c(cc(-c3ccccc3)oc1=O)O2`?
Lassa entry: -20.2%[8.59 µM]; MARV entry inh: inconclusive

What do the screens show for `C=CCN1C(=O)CC[C@@]23C1=NC(C(=O)OC)=C(C(=O)OC)[C@@H]2N(C)c1ccccc13`?
Lassa entry: 13.9%[8.59 µM]; MARV entry inh: 13.6%[8.59 µM]

What do the screens show for `COc1cc(CN2CCN(CCCSc3cc(C(C)(C)C)c(O)c(C(C)(C)C)c3)CC2)cc(OC)c1OC`?
Lassa entry: 20µM*; MARV entry inh: 2.82µM*

Results for Cc1cc(C)cc(CO[C@H]2C=C[C@@H](c3ccccc3)O[C@H]2CO)c1 ?
Lassa entry: -10.7%[8.59 µM]; MARV entry inh: -24.4%[8.59 µM]

How did OC(CCN1CCCC1)(c1ccccc1)C1CCCCC1 (stereo not given) do in these assays?
Lassa entry: -20.4%; MARV entry inh: 15.8µM*

How did CN1[C@@H]2CC[C@H]1CC(OC(c1ccccc1)c1ccccc1)C2 (stereo not given in full) do in these assays?
Lassa entry: 14.1µM*; MARV entry inh: 12.6µM*

Results for COc1c(C=O)c(O)cc2c1C(=O)c1ccccc1C2=O ?
Lassa entry: -4.8%; MARV entry inh: 7.5%

Results for CC(CC(C#N)(c1ccccc1)c1ccccc1)N(C)C (stereo not given) ?
Lassa entry: inconclusive; MARV entry inh: 31.6µM*

What do the screens show for `CCOC(=O)C(CCc1ccccc1)NC1CCc2ccccc2N(CC(=O)O)C1=O` (stereo not given)?
Lassa entry: -1.4%; MARV entry inh: 3.2%
